The text below walks through data of PubChem BioAssay (NCATS).

The target of experiment [1] is Estrogen receptor (Homo sapiens) (UniProt P03372). The experiment in a line: qHTS assay for small molecule antagonists of estrogen receptor alpha signaling (AID 588513; active = well fitted curve in the direction sought with a large enough effect in the signal ratio, with a control signal flat, not every such curve was filed as active; the % refers to the signal ratio; also: % is scaled to controls: 0 for no effect and ±100 for the full control effect). An outline of the steps: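 Fluorescence from CCF4 substrate after 2 h at room temperature gave reporter activity; cells had been exposed to compound and 0.5nM 17-beta-estradiol for 18 h at 37 C. Hill-equation fitting yielded IC50 and maximal response.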
Background: Quantitative high-throughput screening tests each substance at several concentrations.

The target is the same in experiment [2]. The experiment in a line: qHTS assay for small molecule agonists of estrogen receptor alpha signaling (AID 588514; calls by dose curve;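 also: 0% = vehicle only and 100% = reference agonist; nearly all actives have a fitted effect of over 70% in size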). The method, boiled down: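 EC50 and efficacy came from Hill fits of beta-lactamase reporter signal (CCF4 dye, 2 h at room temperature) scaled between DMSO and 20 nM 17-beta-estradiol. Agonist mode: HEK293 ER-alpha-UAS-bla cells in charcoal/dextran-stripped serum medium, 18 h compound exposure at 37 C.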

Experiment [3] has as its target Glucocorticoid receptor (Homo sapiens) (UniProt P04150). Description: qHTS assay for small molecule agonists of glucocorticoid receptor signaling (AID 588532; active = well fitted curve in the direction sought with a large enough effect in the signal ratio, with a control signal flat; the % refers to the signal ratio;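 also: 100% = dexamethasone at 0.1 µM and 0% = DMSO only wells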). As to conditions: HeLa MMTV-bla, beta-lactamase ratio, agonist, 18 h; stronger effect = higher value; percent of dexamethasone control, DMSO zero. The method, boiled down:
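MMTV-bla HeLa, beta-lactamase reporter; medium with 1% charcoal/dextran-stripped FBS; cpds up to 92 uM, 18 h, 37 C; CCF4 readout 460/530 nm; Hill fit → EC50, efficacy vs 0.1 uM dexamethasone = 100%.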

Experiment [4] can be described thus: qHTS assay for small molecule antagonists of peroxisome proliferator-activated receptor delta signaling (AID 588535; active = well fitted inhibition curve with a large enough effect in the signal ratio, with a control signal flat, not every such curve was filed as active; the % refers to the signal ratio;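 as to max response: cells co-treated with a PPAR-delta agonist as stimulator during compound exposure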). As to conditions: HEK293T PPARd-UAS-bla, beta-lactamase FRET ratio, 18 h; 460 nm channel. An outline of the steps: (§1)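 Inhibition of PPAR-delta response element-driven beta-lactamase expression is measured in HEK293T cells exposed to a compound titration series for 18 hrs at 37 C. Half-maximal inhibition comes from Hill equation fitting.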

For experiment [5], the target named is Peroxisome proliferator-activated receptor delta (Homo sapiens) (UniProt Q03181). The experiment is described as above. An outline of the steps: as §1
The target in experiment [6] is Peroxisome proliferator-activated receptor gamma (Homo sapiens) (UniProt P37231). The experiment in a line: qHTS assay for small molecule agonists of peroxisome proliferator-activated receptor gamma signaling (AID 588536; active = well fitted curve in the direction sought with a large enough effect in the signal ratio, with a control signal flat, not every such curve was filed as active; the % refers to the signal ratio;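 also: 0% = DMSO basal wells and 100% = rosiglitazone at 2 µM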). An outline of the steps:
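Compound treatment: 16 h, 37 C, HEK293 GeneBLAzer cells. Detection: CCF4, 2 h RT. Values: Hill-fit EC50, efficacy as % of 2 uM rosiglitazone.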

Experiment [7] can be described thus: qHTS assay for small molecule agonists of retinoid X receptor alpha signaling (AID 588544). The settings on record: HEK293T RXRa-UAS-bla, beta-lactamase reporter, 18 h; 530 nm emission.
The target of experiment [8] is Thyroid hormone receptor beta (Homo sapiens) (UniProt P10828). The experiment in a line: qHTS assay for small molecule agonists of thyroid hormone receptor beta signaling (AID 588545; calls by dose curve). An outline of the steps: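 Cells (2500/well) were seeded, incubated 4 hrs at 37 C, dosed with a compound series, incubated 18 hrs, loaded with CCF4 dye for 2 hrs at RT, then read for fluorescence. Data were scaled between DMSO (0%) and 10 nM T3 (100%).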

Experiment [9] can be described thus: qHTS assay for small molecule antagonists of retinoid X receptor alpha signaling (AID 588546; active = well fitted inhibition curve with a large enough effect in the signal ratio, with a control signal flat, not every such curve was filed as active; the % refers to the signal ratio;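 also: cells stimulated with 9-cis-retinoic acid as agonist; % is scaled to controls: 0 for no effect and ±100 for the full control effect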). As to conditions: HEK293T RXRa-UAS-bla, beta-lactamase ratio, antagonist mode; measured here: W530 green channel, cytotoxicity proxy. An outline of the steps:
(§2)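 Beta-lactamase reporter inhibition, read as CCF4 fluorescence ratio (ex 405, em 460/530 nm) after 2 h at RT. HEK293T UAS-bla cells, 2500/well, were stimulated with 9-cis-RA at 500 or 100 nM final alongside test compound for 18 h at 37 C.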

The target of experiment [10] is Retinoic acid receptor RXR-alpha (Homo sapiens) (UniProt P19793). The experiment is described as above. The settings on record: HEK293T RXRa-UAS-bla, beta-lactamase ratio, antagonist mode. An outline of the steps:
as §2

In experiment [11] the target is Thyroid hormone receptor beta (Homo sapiens) (UniProt P10828). Description: qHTS assay for small molecule antagonists of thyroid hormone receptor beta signaling (AID 588547; active = well fitted inhibition curve with a large enough effect in the signal ratio, with a control signal flat, not every such curve was filed as active; the % refers to the signal ratio;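 also: cells stimulated with 0.4 nM T3 agonist during compound exposure; series mostly up to about 77 µM; % is scaled to controls: 0 for no effect and ±100 for the full control effect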). The settings on record: TR-UAS-bla HEK293, beta-lactamase ratio, antagonist mode, 18 h. The method, boiled down: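 TR-UAS-bla GripTite HEK293 cells in 2% charcoal/dextran FBS medium were preincubated 4 h at 37 C, given compound (0.59 nM to 92 uM) plus 0.4 nM T3 (final) for 18 h, then CCF4 for 2 h at RT; Hill fit gave IC50.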

The nature of experiment [12]: qHTS assay for small molecule activators of the p53 signaling pathway (AID 651743; active = well fitted activation curve with a large enough effect in the signal ratio, not every such curve was filed as active; the % refers to the signal ratio; also: series mostly up to about 92 µM; % of control where 0% means no effect). As to conditions: HCT-116 p53RE-bla, beta-lactamase FRET ratio, 16 h; activation: stronger effect = higher value. An outline of the steps:
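Agonist-mode quantitative HTS in HCT-116 cells carrying a p53-response-element beta-lactamase reporter; 16 h compound treatment at 37 C, then FRET substrate loading for 2 h at room temperature and fluorescence read.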

Experiment [13] can be described thus: qHTS assay for environmental chemicals that activate the Aryl hydrocarbon Receptor (AhR) signaling pathway (AID 651777). Also: % of control where 0% means no effect; nearly all actives have a fitted effect of over 15% in size. As to conditions: 1A2-DRE human hepatoma cells, luciferase, 24 h; activation: stronger effect = higher value. An outline of the steps: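 Stable CYP1A2 promoter/DRE-luciferase human hepatoma line treated 24 hr; One-Glo luminescence, 30 min RT.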
Experiment [14] deals with Peroxisome proliferator-activated receptor alpha (Homo sapiens) (UniProt Q07869). The experiment in a line: qHTS assay for small molecule agonists of the peroxisome proliferator-activated receptor alpha (PPARalpha) signaling pathway (AID 651778). Also: % of control where 0% means no effect. The settings on record: PathHunter PPARalpha complementation, chemiluminescence, 6 h; max response: stronger effect = higher value. An outline of the steps: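 Cells plated at 2,000/well and held overnight at 37 C, 5% CO2, then compound added by pin tool for 6 hr; after PathHunter detection reagent and 60 min at room temperature, chemiluminescence from enzyme complementation was read.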

A short description of experiment [15]: qHTS assay for small molecule agonists of the antioxidant response element (ARE) signaling pathway measured by Nrf2-dependant transcriptional activity (AID 720636; active = well fitted curve in the direction sought with a large enough effect in the repeat runs; an effect the other way counts as inactive or inconclusive;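 also: HepG2 cells with an ARE-driven luciferase reporter; % of control where 0% means no effect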). The method, boiled down: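 Reporter gene assay, HepG2 ARE-luc: 16 hr compound, 37 C, 5% CO2; read-out luciferase luminescence.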
Experiment [16] is described as follows: qHTS assay for small molecule agonists of the antioxidant response element (ARE) signaling pathway measured by Nrf2-dependant transcriptional activity - cell viability counter screen (AID 720653; active = well fitted curve in the direction sought with a large enough effect in the repeat runs; an effect the other way counts as inactive or inconclusive; also: % is scaled to controls: 0 for no effect and ±100 for the full control effect). The settings on record: ARE-bla HepG2 viability, CellTiter-Glo ATP luminescence, 16 h; max response: stronger effect = lower value. The method, boiled down: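 ARE-bla HepG2 cells (2,000/well) rested 5 hrs at 37C/5% CO2, then exposed to compounds in DMSO for 16 hrs. Viability was read in the same wells as intracellular ATP by luminescence, 30 min at room temperature after reagent addition.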

The nature of experiment [17]: qHTS assay for cell viability of HEK293 cells (AID 743288). Also: % is scaled to controls: 0 for no effect and ±100 for the full control effect; nearly all actives have a fitted effect of over 50% in size. As to conditions: ATP luminescence (CellTiter-Glo), 18 h; max response: stronger effect = lower value. The method, boiled down: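 Viable-cell counts were inferred from luciferase-based ATP content in HEK293 cells seeded at 2,000/well, pre-incubated ≥5 h, then dosed with DMSO-solubilised compounds for 18 h at 37 C.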

Experiment [18] is described as follows: qHTS assay for cell viability of the p53RE-bla HCT-116 cell line (AID 743292). Also: % is scaled to controls: 0 for no effect and ±100 for the full control effect; nearly all actives have a fitted effect of over 55% in size. An outline of the steps: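 Readout: CellTiter-Glo luminescence after 30 min RT. Treatment: compounds in DMSO, 16 h, 37 C. Cells: CellSensor p53RE-bla HCT-116, 4,000/well, preincubated 5 h.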
For experiment [19], the target named is Nuclear receptor subfamily 1 group I member 2 (Rattus norvegicus) (UniProt Q9R1A7). The experiment in a line: qHTS assay for small molecule activators of the rat pregnane X receptor (rPXR) signaling pathway (AID 651751; call rule not given here; also: 0% is about no effect). The settings on record: rPXR reporter cells, luciferase (One-Glo), 24 h.
The nature of experiment [20]: qHTS assay for small molecule activators of the human pregnane X receptor (PXR) signaling pathway (AID 720659; call rule not given here; also: 0% is about no effect).

Results filed as inconclusive are left out. Activity calls are given as the source filed them. Unless noted, calls follow the shape of the dose curve; as a rule, active = well fitted curve in the direction sought with a large enough effect; inconclusive = small, poorly fitted or top-dose-only effect, or another doubt; inactive = no such curve, though single readings can be large; an effect the other way counts as inactive or inconclusive.

Chain of Peroxisome proliferator-activated receptor gamma (Homo sapiens) (P37231 whole entry, looked up): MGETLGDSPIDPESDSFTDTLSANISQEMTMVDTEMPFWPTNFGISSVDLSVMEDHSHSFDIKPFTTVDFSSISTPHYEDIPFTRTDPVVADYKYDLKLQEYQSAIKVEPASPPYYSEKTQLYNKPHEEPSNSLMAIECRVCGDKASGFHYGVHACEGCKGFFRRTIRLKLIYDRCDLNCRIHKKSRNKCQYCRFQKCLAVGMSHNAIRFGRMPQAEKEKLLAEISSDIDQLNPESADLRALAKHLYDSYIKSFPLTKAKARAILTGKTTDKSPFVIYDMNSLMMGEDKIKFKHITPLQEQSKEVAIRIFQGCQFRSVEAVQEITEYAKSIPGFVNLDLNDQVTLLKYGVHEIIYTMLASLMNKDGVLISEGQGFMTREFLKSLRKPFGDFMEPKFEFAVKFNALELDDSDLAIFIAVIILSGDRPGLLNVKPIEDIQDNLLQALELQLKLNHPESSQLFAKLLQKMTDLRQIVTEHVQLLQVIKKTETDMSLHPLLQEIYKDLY
Chain of Nuclear receptor subfamily 1 group I member 2 (Rattus norvegicus) (Q9R1A7 whole entry, looked up): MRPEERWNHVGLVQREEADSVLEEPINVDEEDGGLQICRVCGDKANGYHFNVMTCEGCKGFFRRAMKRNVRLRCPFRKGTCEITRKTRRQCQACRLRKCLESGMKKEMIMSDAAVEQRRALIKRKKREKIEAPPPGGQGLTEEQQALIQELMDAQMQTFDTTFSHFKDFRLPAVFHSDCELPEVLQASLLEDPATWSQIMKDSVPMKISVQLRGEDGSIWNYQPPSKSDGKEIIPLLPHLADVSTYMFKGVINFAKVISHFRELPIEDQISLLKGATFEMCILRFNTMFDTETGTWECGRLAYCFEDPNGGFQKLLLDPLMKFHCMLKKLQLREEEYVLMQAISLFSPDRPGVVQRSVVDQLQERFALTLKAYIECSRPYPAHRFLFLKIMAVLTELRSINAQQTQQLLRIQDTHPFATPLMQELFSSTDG
Chain of Estrogen receptor (Homo sapiens) (P03372 whole entry, looked up): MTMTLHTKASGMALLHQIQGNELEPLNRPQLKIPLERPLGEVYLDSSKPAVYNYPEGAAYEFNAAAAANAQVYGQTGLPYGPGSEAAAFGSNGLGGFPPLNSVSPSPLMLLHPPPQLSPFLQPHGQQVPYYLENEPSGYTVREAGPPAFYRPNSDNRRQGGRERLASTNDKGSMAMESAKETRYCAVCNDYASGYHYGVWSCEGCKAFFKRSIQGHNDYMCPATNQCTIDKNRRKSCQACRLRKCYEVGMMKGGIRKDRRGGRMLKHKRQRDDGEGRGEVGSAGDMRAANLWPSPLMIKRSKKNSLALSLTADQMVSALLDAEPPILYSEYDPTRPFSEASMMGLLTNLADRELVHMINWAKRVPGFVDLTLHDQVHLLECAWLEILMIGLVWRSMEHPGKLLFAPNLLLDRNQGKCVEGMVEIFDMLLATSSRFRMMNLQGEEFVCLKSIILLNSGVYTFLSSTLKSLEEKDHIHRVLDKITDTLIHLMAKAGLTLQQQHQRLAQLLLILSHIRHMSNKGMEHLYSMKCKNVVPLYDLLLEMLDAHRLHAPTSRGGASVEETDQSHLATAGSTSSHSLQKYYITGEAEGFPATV
Chain of Thyroid hormone receptor beta (Homo sapiens) (P10828 whole entry, looked up): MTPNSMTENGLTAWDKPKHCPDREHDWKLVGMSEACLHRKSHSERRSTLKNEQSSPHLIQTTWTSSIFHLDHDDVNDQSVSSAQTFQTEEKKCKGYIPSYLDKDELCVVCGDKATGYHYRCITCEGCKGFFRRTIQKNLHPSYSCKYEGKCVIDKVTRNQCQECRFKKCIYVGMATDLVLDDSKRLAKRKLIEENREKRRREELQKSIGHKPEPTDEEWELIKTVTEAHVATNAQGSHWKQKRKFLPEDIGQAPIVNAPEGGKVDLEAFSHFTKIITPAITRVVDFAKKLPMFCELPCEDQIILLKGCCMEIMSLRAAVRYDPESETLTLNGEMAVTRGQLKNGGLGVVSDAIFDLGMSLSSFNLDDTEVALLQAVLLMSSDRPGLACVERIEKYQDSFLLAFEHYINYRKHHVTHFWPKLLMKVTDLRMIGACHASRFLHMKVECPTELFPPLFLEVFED
Chain of Glucocorticoid receptor (Homo sapiens) (P04150 whole entry, looked up): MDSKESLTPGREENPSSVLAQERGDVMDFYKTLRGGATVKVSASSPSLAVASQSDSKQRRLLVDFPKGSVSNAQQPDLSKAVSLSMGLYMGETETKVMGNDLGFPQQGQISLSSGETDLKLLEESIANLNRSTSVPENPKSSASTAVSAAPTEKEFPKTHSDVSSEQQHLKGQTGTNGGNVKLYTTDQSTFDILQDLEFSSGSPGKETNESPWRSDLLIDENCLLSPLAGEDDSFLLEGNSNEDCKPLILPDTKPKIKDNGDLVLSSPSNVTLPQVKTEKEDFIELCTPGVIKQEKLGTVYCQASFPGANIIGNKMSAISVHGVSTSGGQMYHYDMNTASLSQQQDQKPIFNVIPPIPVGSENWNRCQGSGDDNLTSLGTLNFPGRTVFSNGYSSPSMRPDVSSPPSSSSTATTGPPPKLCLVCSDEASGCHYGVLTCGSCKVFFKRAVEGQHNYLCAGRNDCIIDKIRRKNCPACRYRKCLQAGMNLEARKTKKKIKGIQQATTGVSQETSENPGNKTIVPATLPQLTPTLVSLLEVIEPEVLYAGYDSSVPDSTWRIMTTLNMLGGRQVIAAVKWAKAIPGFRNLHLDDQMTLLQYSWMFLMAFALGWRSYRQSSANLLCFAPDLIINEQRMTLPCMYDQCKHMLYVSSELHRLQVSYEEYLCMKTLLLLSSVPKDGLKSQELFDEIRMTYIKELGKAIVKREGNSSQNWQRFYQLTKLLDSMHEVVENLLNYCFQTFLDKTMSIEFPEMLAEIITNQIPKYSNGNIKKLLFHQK
Chain of Peroxisome proliferator-activated receptor alpha (Homo sapiens) (Q07869 whole entry, looked up): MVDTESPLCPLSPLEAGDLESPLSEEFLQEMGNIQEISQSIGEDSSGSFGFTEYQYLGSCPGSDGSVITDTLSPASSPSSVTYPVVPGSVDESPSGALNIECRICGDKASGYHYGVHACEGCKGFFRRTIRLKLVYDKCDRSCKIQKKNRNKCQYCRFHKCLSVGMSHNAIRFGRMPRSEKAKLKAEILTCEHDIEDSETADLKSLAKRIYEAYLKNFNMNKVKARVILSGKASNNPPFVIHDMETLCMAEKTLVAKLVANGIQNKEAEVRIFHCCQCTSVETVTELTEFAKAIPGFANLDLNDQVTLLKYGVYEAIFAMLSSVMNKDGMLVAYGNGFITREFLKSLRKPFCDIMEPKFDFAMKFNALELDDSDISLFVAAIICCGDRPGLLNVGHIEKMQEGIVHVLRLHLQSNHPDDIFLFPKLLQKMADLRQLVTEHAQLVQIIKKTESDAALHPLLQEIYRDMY
Chain of Peroxisome proliferator-activated receptor delta (Homo sapiens) (Q03181 whole entry, looked up): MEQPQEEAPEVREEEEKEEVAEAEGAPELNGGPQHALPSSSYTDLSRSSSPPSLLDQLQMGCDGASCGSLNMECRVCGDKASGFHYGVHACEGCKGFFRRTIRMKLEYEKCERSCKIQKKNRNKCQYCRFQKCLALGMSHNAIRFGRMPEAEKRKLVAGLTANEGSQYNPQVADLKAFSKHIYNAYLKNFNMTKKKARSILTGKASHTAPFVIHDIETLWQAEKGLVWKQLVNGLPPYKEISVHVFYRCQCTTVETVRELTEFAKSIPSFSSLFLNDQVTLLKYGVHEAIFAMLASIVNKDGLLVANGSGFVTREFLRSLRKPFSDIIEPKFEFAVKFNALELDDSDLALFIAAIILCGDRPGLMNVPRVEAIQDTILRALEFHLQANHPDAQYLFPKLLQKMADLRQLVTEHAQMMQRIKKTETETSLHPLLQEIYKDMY
Chain of Retinoic acid receptor RXR-alpha (Homo sapiens) (P19793 whole entry, looked up): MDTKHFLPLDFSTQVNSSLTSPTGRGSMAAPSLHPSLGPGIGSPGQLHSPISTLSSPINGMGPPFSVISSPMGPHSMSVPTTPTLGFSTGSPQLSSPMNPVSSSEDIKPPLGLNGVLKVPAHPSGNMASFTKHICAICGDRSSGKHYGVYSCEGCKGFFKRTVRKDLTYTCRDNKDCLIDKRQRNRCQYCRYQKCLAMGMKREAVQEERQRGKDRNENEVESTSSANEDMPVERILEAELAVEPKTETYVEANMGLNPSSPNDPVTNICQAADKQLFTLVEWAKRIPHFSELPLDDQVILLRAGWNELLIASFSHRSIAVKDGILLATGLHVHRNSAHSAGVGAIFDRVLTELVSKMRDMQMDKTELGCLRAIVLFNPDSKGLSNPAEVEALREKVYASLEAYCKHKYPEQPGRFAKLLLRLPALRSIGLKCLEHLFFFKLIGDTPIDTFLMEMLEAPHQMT

`COC(=O)c1ccccc1C(=O)O`: the Potency result in experiment [1], in experiment [2], in [5], in experiment [8], in [15] and in experiment [18] was “inactive” each time. The activation in [3] is -3.15% (inactive); in experiment [12] it was -3.42% (inactive); in experiment [13], 0.0502% (inactive). Moreover, the max response in [4] is 47.6%; in [7], -12.1%; in experiment [9], -4.92%; in experiment [10], -10.2% (inactive); in experiment [14] it was -0.96% (inactive); in [16], -2.33% (inactive). The max response in experiment [17] is -13.6% (inactive); in experiment [19] it was 2.64% (inactive). The compound was called inactive in experiment [6] and in experiment [20]. The activity change % (negative = inhibition) in experiment [11] is -12.2% (inactive).

As to `NCCCCCCCCCCCC(=O)O`, the Potency entry in experiment [1], in [2], in [5], in experiment [8], in experiment [15] and in experiment [18] was “inactive” in each case. Further, the activation in experiment [3] is 8.75% (inactive); in experiment [13] it was -1.28% (inactive). In addition, the max response in experiment [4] is 20.5%; in [7], -5.4%; in [9], -12%; in experiment [10], 2.61% (inactive); in [14], -1.44% (inactive); in [16] it was 4.58% (inactive). For the same compound, the max response was 6.09% (inactive) in experiment [17] and -0.534% (inactive) in experiment [19]. Further, the call in experiment [6] and in experiment [20] was inactive. Moreover, in [11], the activity change % (negative = inhibition) is 11.2% (inactive).

As for `Cc1ccc(S(=O)(=O)N=C=O)cc1`, the Potency result in [1], in [2], in experiment [5], in [8] and in experiment [18] was “inactive” in each case. The activation in experiment [3] was 20.2% (inactive); in [12], -3.48% (inactive); in experiment [13], -0.31% (inactive). Further, the max response in experiment [4] was 5.8%; in experiment [7] it was 15.4%; in experiment [9], -8.47%; in experiment [10], 12.7% (inactive); in experiment [14], -0.858% (inactive); in experiment [16] it was -7.8% (inactive). Also, the max response is -6.04% (inactive) in [17] and -1.2% (inactive) in experiment [19]. Moreover, the outcome in [6] and in experiment [20] was inactive. Also, the activity change % (negative = inhibition) in experiment [11] was 8.97% (inactive).

As to `CC(=O)/C=C/C1C(C)=CCCC1(C)C` (stereo unspecified), the Potency result in experiment [1], in [2], in [5], in experiment [8], in experiment [15] and in experiment [18] was “inactive” in each case. Further, the max response in experiment [4] is -18.3%; in [7], 0.774%; in [9], 1.01%; in experiment [10], -10.8% (inactive); in experiment [14], -0.682% (inactive); in experiment [16], 1.13% (inactive). For the same compound, the max response in experiment [17] was -13.5% (inactive); in [19], 8.79% (inactive). For the same compound, in experiment [6], the result was inactive. In addition, the activity change % (negative = inhibition) in experiment [11] is 5.94% (inactive). Besides, the activation in [12] is -1.49% (inactive); in experiment [13] it was 0.579% (inactive).

On to `Cc1cc(C)c(N)c(Cl)c1`, for which the Potency result in experiment [1], in experiment [2], in experiment [5], in experiment [8], in [15] and in experiment [18] was “inactive” in each case. For the same compound, the activation in [3] is 5.1% (inactive); in experiment [12], -7.91% (inactive); in experiment [13] it was -1.79% (inactive). For the same compound, the max response is 24.2% in [4]; -1.71% in [7]; 2.61% (inactive) in experiment [16]; -10.1% (inactive) in experiment [17]; -0.981% (inactive) in experiment [19]. Further, the call in [6] and in [20] was inactive. For the same compound, the activity change % (negative = inhibition) in experiment [11] is -1.82% (inactive).

On to `CC(C)c1cccc(C(C)C)c1`, for which the Potency entry in experiment [1], in [2], in experiment [5], in experiment [8] and in experiment [18] was “inactive” in each case. Also, the activation is -12.5% (inactive) in experiment [3] and 2.18% (inactive) in experiment [13]. For the same compound, the max response was -5.64% in experiment [4]; -9.24% in experiment [7]; -3.77% in [9]; -4.2% (inactive) in experiment [10]; -1.99% (inactive) in [14]; -8.28% (inactive) in experiment [16]. Also, the max response in experiment [17] is -5.18% (inactive); in [19], -1.81% (inactive). The compound was called inactive in experiment [6] and in experiment [20]. Further, the activity change % (negative = inhibition) in experiment [11] is -5.42% (inactive).
